# Results reported in PubChem BioAssay AID1745849 (National Center for Advancing Translational Sciences (NCATS), 2022).
# About 320 (15%) of roughly 2,100 compounds were called active. Inconclusive results (about 52%) are left out. This is one part of the list. Values without a mark were called inactive. The call rests on the fitted dose curve; in most records, active means well fitted cell-killing curve with a large enough effect; inconclusive means small, poorly fitted or top-dose-only effect, or effect the other way; inactive means flat fitted curve, though single readings scatter.
# Assay: Viability Counterscreen for CMV-Luciferase Assay of Inhibitors of ATXN expression; further: nearly all actives have a fitted effect of over 55% in size
# Conditions: HEK-293 CMV-luciferase cells viability, protease fluorescence, 24 h; activity change, negative = cytotoxicity: at the top concentration
# Excerpt: PI: Daniel Scoles Ph.D. University of Utah School of Medicine, Salt Lake City, Utah MLPCN Grant: NS073009 Spinocerebellar ataxia type 2 (SCA2) is a multisystem neurodegenerative disease caused by a dominantly acting mutation leading to expansion of a polyQ domain in the ataxin-2 protein (ATXN2). SCA2 patients develop progressive ataxia and later lose function in other neuronal systems. Prominent parkinsonian signs develop in some patients. Like many neurodegenerative disorders, no symptomatic or disease-modifying treatments are known. The primary objective of the proposed research is to identify compounds inhibiting ATXN2 expression and to test them for efficacy in SCA2 mouse models. We have developed a cell-based assay paired with an in vivo mouse model using identical luciferase expression constructs. This approach takes advantage of an ATXN2-luciferase transgene, with the luciferase gene flanked by the upstream and downstream portions of the ATXN2 gene. Here we describe a 5-7 dose quantitative high thoroughput screen (qHTS) for compounds lowering ATXN2 expression. We screened the NIH Molecular Libraries Small Molecule Repository (MLSMR) and NCGC's mechanistically annotated (MIPE) and drug repurposing (NPC) collections of compounds for lowering expression of an ATXN2-luciferase reporter in HEK-293 cells. The assay is a multiplexed cell viability assay to ensure target reduction in the absence of cytotoxicity. Secondary qHTS assays included a CMV-luciferase reporter expressed in HEK-293 cells as well as a biochemical assay using recombinant luciferase to detect inhibitors of the reporter enzyme. Compounds that inhibit ATXN2 expression but is not cytotoxic were selected for confirmatory and secondary screens.
# PROTOCOL TABLE (as described by Inglese J, Shamu CE and Guy RK. 2007) SEQUENCE No. (e.g., 1, 2, 3, etc.); […] (e.g., Cells, Incubation, Reagent, etc.); VALUE; DESCRIPTION. 1; Cells; 4 uL; white, solid bottom, 1536-well Greiner assay plate. 2; Incubation; 2 hr; 37 degree C in 5% humidified CO2. 3; Compounds; 23 nL; Kalypsis pintool (Wako USA) equipped with a 1536-well pin head. 4; Incubation; 24 hr; 37 degree C in 5% humidfified CO2. 5; Reagent; 1 uL; Gly-Phe-7-Amino-4-trifluoromethylcoumarin. 6; Incubation; 30 min; 37 degree C in 5% humidfified CO2. 7; Detection; Fluorescence; Viewlux plate reader (PerkinElmer). 8; Reagent; 3 uL; SteadyGlo luciferase solution (Promega). 9; Incubation; 5 min; room temperature. 10; Detection; Luminescence; ViewLux plate reader (PerkinElmer). NOTES (numbers refer to Sequence numbers above) 1. HEK-293 cells expressing CMV-luciferase reporter (designated as SC cells) were suspended in phenol-red free DMEM and dispensed in assay plates using a Multidrop Combi dispenser (Thermo Fisher Scientific). 2. Assay plates were incubated. Evaporation was prevented by covering assay plates with metal lids containing holes to allow gas diffusion. 3. Compounds were added in a dose response manner with the final concentrations of 57, 11.4, 2.28, 0.46, 0.091, 0.018, 0.0037 uM. Vehicle-only plates, with DMSO being pin-transferred to columns 5-48, were inserted uniformly at the beginning and the end of each library to monitor and record any shifts in assay performance. 5. 125 uM Gly-Phe-7-Amino-4-trifluoromethylcoumarin (MP Biomedicals) working concentration was used at a final concentration of 25 uM. 7. To assess cell viability; the assay plates were read using the ViewLux high-throughput CCD imager (PerkinElmer), wherein single end-point fluorescence measurement was acquired (excitation 405/10; emission 540/25 nm). 8. Detection reagent SteadyGlo Luciferase (Promega) was added to the assay plate. 10. Luminescence is then measured on the ViewLux imager equipped with a clear emission filter using a 2 sec exposure. […]
# On the % scale 0 is the no-effect control and ±100 the full control effect; potency means the concentration at half of the fitted maximal effect.
Structure (SMILES),"activity change, negative = cytotoxicity",Potency
O=C(NC(c1ccccc1)c1c(O)ccc2ccccc12)c1ccccc1Cl (centres undefined),-29.6%,
COc1ccc(-c2c[n+]3c(n2-c2ccc(C)cc2)CCCCC3)cc1,,12.6 µM (active)
COc1cccc(/C=N/Nc2nc3ccccc3n3cnnc23)c1O,-5.52%,
CCCCOc1ccccc1NC(=O)c1scc2c1OCCO2,-13.6%,
O=C(Nc1ccccc1NC(=O)NC1CCCCC1)NC1CCCCC1,,20 µM (active)
c1ccc(-c2cc3c(N4CCN(c5ccccc5)CC4)ncnc3s2)cc1,-24.3% [at 57.5 µM],
OCCNc1c2ccccc2nc2ccccc12,24.1% [at 57.5 µM],
CCc1nc2c(OCCOc3ccc(F)cc3)cccn2c1N(C)C(=O)c1ccco1,14.6% [at 57.5 µM],
Cc1ccsc1/C=C/C1=Cc2c(sc(NC(=O)CSc3n[nH]c(N)n3)c2C#N)C(C)(C)C1,2.76% [at 57.5 µM],
O=C(NC(Nc1nc2ccc([N+](=O)[O-])cc2s1)(C(F)(F)F)C(F)(F)F)c1ccccc1,,0.562 µM (active)
CN(C)CCNC(=O)c1cccc(-c2cnc3c(NC=O)cc(/C=C/c4ccccc4)cn23)c1,,28.2 µM (active)
O=C(Nc1ccc(Cl)cc1)Nc1nc(-c2sccc2Br)cs1,,10 µM (active)
NC(c1ccccc1)c1csc(NC(=O)Nc2ccccc2Oc2ccccc2)n1 (centres undefined),-17.3%,
COc1ccc(N2CCN(c3ccnc4cc(Cl)ccc34)CC2)cc1,1.26%,
O=C(NN=C(c1ccccc1)c1ccccn1)c1ccccc1,,3.16 µM (active)
O=C(Nc1cccc(Br)c1)c1ccc(Cl)c(S(=O)(=O)N2CCOCC2)c1,-10.5%,
Cc1nn(-c2ccccc2)c2nc(-c3cccs3)cc(C(=O)NN)c12,-5.3% [at 57.5 µM],
Cc1nnc(SCC(N)=O)n1CC1CCCO1 (centres undefined),-21.6% [at 57.5 µM],
COc1ccc(C(=O)N/N=C/c2ccc(N(C)c3ccccc3)cc2)cc1,9.4%,
CC(SC(C)C(=O)NN=Cc1cccc(Cl)c1)C(=O)NN=Cc1cccc(Cl)c1 (centres undefined),-17.2%,

Structure (SMILES),"activity change, negative = cytotoxicity",Potency
Cc1cc(SCC(=O)N/N=C/c2ccc(O)cc2O)c(C)cc1Br,,11.2 µM (active)
COc1ccc(C)cc1Nc1nc(N)c2cc(OC)c(OC)cc2n1,-4.73%,
C=CCn1cnc2c(c1=O)c1nc3ccccc3nc1n2/N=C/c1cc(OC)c(OC)c(OC)c1,,11.2 µM (active)
COc1ccc(/C=C/C(O)=C2/C(=O)N(C)C3(C)CC2c2ccccc2O3)cc1 (centres undefined),0.775% [at 57.5 µM],
Cc1ccc(C(=O)N(CCCN(C)C)c2nc3ccc(Cl)cc3s2)cc1C,,22.4 µM (active)
CCc1cc(-c2[nH]ncc2-c2ccc(OC)cc2)c(O)cc1O,-18.3%,
O=C(Nc1nc(-c2ccc(S(=O)(=O)N3CCOCC3)cc2)cs1)c1ccccc1,-11.8%,
COc1c(C)cccc1C(=O)Nc1ccc(N2CCN(C(=O)c3ccccc3C)CC2)cc1,,31.6 µM (active)
Cc1ccnc(NC(c2ccccc2)c2ccc3cccnc3c2O)c1 (centres undefined),-17.1% [at 57.5 µM],
Cc1cccc(/C=N/NC(=O)c2c(-c3ccccc3)noc2C)c1O,-27.5%,
Cn1c(CO)cnc1S(=O)(=O)Cc1ccc([N+](=O)[O-])cc1,-1.7% [at 57.5 µM],
Cc1ccc(Cl)cc1-c1ccc(C=Nc2ccc(N3CCOCC3)cc2)o1,-12.6% [at 57.5 µM],
CCN1C(=O)C(CC(=O)Nc2ccc(OC)cc2)N(CCc2ccc(F)cc2)C1=S (centres undefined),-29.9%,
COc1cccc(/C=C2/SC(=S)N(CCCC(=O)Nc3ccc(O)cc3)C2=O)c1,,3.98 µM (active)
Cc1cc(C)c(C(O)c2ncc(-c3cccc4ccccc34)[nH]2)c(C)c1 (centres undefined),-7.88%,
CCOC(=O)C1CCN(c2ncnc3c2cnn3-c2ccc(Cl)cc2)CC1,9.73% [at 57.5 µM],
CCN(CC)CCNc1ccc(CO)c2sc3ccccc3c(=O)c12,,25.1 µM (active)
O=C(c1ccoc1)N1CCN(c2cc(-c3ccco3)nc3cc(-c4ccccc4)nn23)CC1,-18.2% [at 57.5 µM],
Cc1cccc(N=C2NN=C(c3c(C)[nH]c4ccccc34)CS2)c1,,25.1 µM (active)
Cc1cc(SCC(=O)N/N=C/c2ccc(O)cc2O)nc2ccccc12,,12.6 µM (active)

Structure (SMILES),"activity change, negative = cytotoxicity",Potency
CC(C)C(=O)NC(c1cccc([N+](=O)[O-])c1)c1ccc2cccnc2c1O (centres undefined),,3.16 µM (active)
CN(C)CCCN(C(=O)CCc1ccccc1)c1nc2ccc(Br)cc2s1,,22.4 µM (active)
CCN(CC)CCCNc1nc2ccccc2c2nc(-c3ccncc3)nn12,,15.8 µM (active)
Cc1ccccc1N1CCN(Cc2c[nH]c3ccccc23)CC1,-24.1% [at 57.5 µM],
Nc1ncn([C@@H]2O[C@H](CO)[C@@H](O)[C@H]2O)c(=O)n1,,6.31 µM (active)
OC1(c2ccc(Cl)cc2)CCN(Cc2c[nH]c3ccccc23)CC1,-9.54%,
Cc1ccc2c(Cl)cc(Cl)c(O)c2n1,-19.2% [at 57.5 µM],
CCc1c(C)nc2ncnn2c1N1CCC(C(=O)Nc2ccc(C)cc2)CC1,10.1% [at 57.5 µM],
Cc1sc(NC(=O)c2cc(-c3ccc(Cl)cc3)nc3ccccc23)c(C(N)=O)c1C,,8.91 µM (active)
COc1ccc(C(=O)NC(=C(Cl)Cl)S(=O)(=O)c2ccc(C)cc2)cc1,-28.4%,
O=c1c2c(nc3c(-c4ccc(Cl)cc4)c[nH]n13)CCC2,-20.6%,
N#Cc1cc2cc3c(cc2nc1SCC(=O)N1CCOCC1)OCCO3,0.63%,
O=C(CSC1=NNC(c2ccccn2)S1)Nc1ccc(C(F)(F)F)cc1 (centres undefined),,14.1 µM (active)
Cc1csc2ncnc(NC3CCN(Cc4ccccc4)CC3)c12,-5.28% [at 57.5 µM],
O=C(NCC1CC1)c1ccc2c(c1)S(=O)(=O)c1cc(Cl)ccc1C2=O,-10.1%,
C[C@@H](CN1C2=NC[C@H](Cc3ccccc3)N2C[C@H]1Cc1ccc(O)cc1)NC(=O)CCC1CCCCC1,,17.8 µM (active)
CC1=CC(C)(C)N2C(=O)C3(SCC(=O)N3c3ccc(F)cc3)c3cc(C)cc1c32 (centres undefined),-24%,
O=C(CC1Sc2ccccc2NC1=O)NNc1cccc(Cl)c1Cl (centres undefined),-5.55%,
CCCc1ccc(O)c(N=Cc2cc(Br)cc(OCC)c2O)c1,-3.44% [at 57.5 µM],
